Screening results: PubChem, National Center for Advancing Translational Sciences (NCATS)
LASV entry inh = qHTS for Inhibitors of binding or entry into cells for Lassa Virus; hit rate 1.2% among 300,000; Potency, µM (titrated, usually from 37.9 µM), for the others: at the highest dose activity change, negative = inhibition, most hits filed as inhibitors; Lassa virus pseudotype entry inhibition, cell reporter; calls by dose curve; tested in HEK293 cells; also: nearly all actives have a fitted effect of over 50% in size
Marburg entry inh = qHTS for inhibitors of binding or entry into cells for Marburg Virus. Marburg virus pseudotyped entry inhibition, cell reporter. Potency, µM (doses to about 37.8 µM), without a hit: top-dose activity change, negative = inhibition, usual class: inhibitors. hit rate 1.8% among 300,000; calls by dose curve; tested in HEK293 cells
Vaccinia Venus = qHTS for Stage-Specific Inhibitors of Vaccinia Orthopoxvirus: Venus Reporter Primary qHTS | AID 720580, 2013 | Potency, µM (top dose mostly 36.5 µM), inactives show at the top dose activity change, negative = inhibition, usual class: inhibitors | hit rate 0.46% among 330,000 | Vaccinia virus Venus reporter expression, fluorescence; calls by dose curve; tested in A549 cells; also: nearly all actives have a fitted effect of over 30% in size
Sm TGR block = qHTS Assay for the Inhibitors of Schistosoma Mansoni Peroxiredoxins | Schistosoma mansoni thioredoxin glutathione reductase (TGR), Q962Y6 | purified TGR, DTNB reduction, TNB absorbance 405 nm | Potency, µM (series often up to 114 µM), for the others: at the highest dose activity change, negative = inhibition, actives largely listed as inhibitors | hit rate 3% among 360,000; active = well fitted inhibition curve with a large enough effect; inconclusive = small, poorly fitted or top-dose-only effect; inactive = no such curve, though single readings can be large or run the other way; also: nearly all actives have a fitted effect of over 60% in size
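First, TGR (20 nM dispensed) and NADPH were mixed with compound. Second, a 15 min room-temperature incubation followed. Third, further NADPH and then DTNB were added to start the reaction. Finally, TNB absorbance was monitored kinetically.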
FMDV inh = High Throughput Screening for Foot and Mouth Disease Virus Antivirals. FMDV antiviral cell-based qHTS. Potency, µM (series often up to 57.9 µM), for the others: at the highest dose activity change, negative = inhibition, most hits filed as inhibitors. hit rate 1.2% among 410,000. AID 1159524, 2015; calls by dose curve; tested in HEK293T cells; also: read-out not given here; nearly all actives have a fitted effect of over 45% in size
VACV mCherry inh = qHTS for Stage-Specific Inhibitors of Vaccinia Orthopoxvirus: mCherry Reporter Primary qHTS | Vaccinia virus mCherry reporter infection, fluorescence | Potency, µM (titrated, usually from 36.5 µM), for the others: at the top dose activity change, negative = inhibition, usual class: inhibitors | hit rate 0.63% among 310,000; calls by dose curve; tested in A549 cells; also: nearly all actives have a fitted effect of over 35% in size
Starred values were filed as active, the others as inactive; i = inactive; ? = inconclusive; . = not tested or not shown; [ ] = remark or other dose. In the library only some 5.4% were active in any assay of this set; here they are far more common. % is scaled to controls: 0 for no effect and ±100 for the full control effect; potency is read from the fitted curve at half-maximal effect.

SMILES | LASV entry inh | Marburg entry inh | Vaccinia Venus | Sm TGR block | FMDV inh | VACV mCherry inh
O=C(O)C1=C[C@@H](c2ccc(Br)cc2)C[C@@H](OCc2ccc(CO)cc2)O1 | . | . | -8.0% | 39.8µM* | -0.5% | -13.7%
Cc1oc(-c2cccc(Cl)c2)nc1CN1CCCC(C(=O)NC(C)c2ccc3c(c2)OCCO3)C1 (configuration not stated) | . | . | -26.9% | -0.2% | 20µM* | ?
Cc1cc(NC(=O)CSc2nc3cc(Cl)ccc3o2)no1 | 4.2%[46.1 µM] | 12.7%[46.1 µM] | 2.9% | 5.7% | -10.3% | -8.4%
CN1CCN(c2nc(-c3cccs3)cc(C(F)(F)F)n2)CC1 | -29.2% | ? | . | 0.0% | -24.6% | .
CC1(C)CC(NC(=O)c2ccccc2C(=O)NC2CC(C)(C)NC(C)(C)C2)CC(C)(C)N1 | -5.4% | -17.0% | . | -0.2% | -6.4% | .
Cc1c(Cl)cccc1-c1ccc(C(=O)Nc2ccc3oc(-c4cccnc4)nc3c2)o1 | 20.9%[46.1 µM] | . | -11.4%[7.34 µM] | ? | ? | -15.4%[7.34 µM]
S=C(NCC1CCCO1)N1CCN(c2cccc(Cl)c2)CC1 (configuration not stated) | . | . | -17.9% | -6.1% | 1.4% | ?
CCOC(=O)c1c(C)n(-c2ccc(F)cc2)c2ccc(O)cc12 | . | . | . | -5.9% | ? | .
CCS(=O)(=O)N1CC(=O)N(c2ccc(Cl)cc2C)C(C)(C(=O)NC2CCCCCC2)C1 (configuration not stated) | ? | . | -6.7% | -2.7% | -0.8% | -10.9%
COc1cccc(CNn2c(-c3cccc(C)c3)nc3ccccc3c2=O)c1 | 18.3µM* | ? | -8.9% | -11.3% | . | i
COc1ccc(C(Nc2ccccc2)P(=O)(Oc2ccccc2)Oc2ccccc2)cc1 (configuration not stated) | -5.8% | -3.7% | -2.8% | -11.0% | -0.7% | -11.1%
CC(=O)c1ccc(NC(=O)c2ccc([N+](=O)[O-])o2)cc1 | . | . | . | 28.2µM* | 44.9% | .
CC(Oc1ccc(Br)cc1)C(=O)Nc1nc(-c2ccccn2)cs1 (configuration not stated) | ? | ? | ? | -0.4% | 39.8µM* | 12.6µM*
COc1cc2nc(N3CCCN(C)CC3)nc(NC3CCN(C)C3)c2cc1OC (configuration not stated) | . | . | 11.2µM* | . | . | ?
COc1ccc(N2CCN(C(=O)c3nc(-c4ccc(Cl)cc4)n4c3CCCCC4)CC2)cc1 | -13.3%[46.1 µM] | . | -15.5% | 2.9% | -20.5% | ?
COc1ccc(C2C3=C(CCCC3=O)N(CC(=O)O)C3=C2C(=O)CCC3)cc1Br | . | . | -0.6% | . | -9.0% | i
COc1cccc(C(=O)NC2CCN(CC(=O)Nc3c(C)cc(C)cc3C)CC2)c1 | . | . | . | 11.5% | . | .
CC(C)Cn1c(N)c(C(=O)COC(=O)c2cc(C(F)(F)F)nc3ccccc23)c(=O)n(C)c1=O | -14.5% | 28.9% | ? | 0.4% | 28.2µM* | ?
CC(C)CC1=C/C(=C/c2ccc(-c3ccccc3)o2)C(=O)O1 | -1.9% | ? | 18.9% | 12.6µM* | 11.8% | -11.4%
CN(C(=S)NC(=O)c1ccc(F)cc1)C1CCCCC1 | . | . | . | 3.4% | 21.1% | .
O=C(c1ccco1)[C@@H]1[C@@H]2C(=O)N(c3ccccc3)C(=O)[C@@H]2C2c3ccccc3C=CN21 (some centres not stated) | -9.1% | 18.9% | 12.2% | 56.2µM* | 13.3% | -8.3%
COc1ccc(C(NC(=O)c2c(F)c(F)c(F)c(F)c2F)c2ccccc2)cc1 (configuration not stated) | 22.4µM* | ? | ? | -14.4% | ? | ?
Cc1nnc(N2CCN(c3ccccc3F)CC2)c2c1nnn2Cc1ccccc1Cl | 11.9%[46.1 µM] | ? | -26.3% | 0.1% | ? | -15.9%
O=C(CSc1nnc(-c2ccccc2)c(-c2ccccc2)n1)NCc1ccco1 | ? | ? | . | 39.8µM* | ? | .
COc1cc(C(=O)NC(=S)Nc2ccccc2N2CCOCC2)cc(OC)c1OC | . | . | . | 25.1µM* | 10.1% | .
SMILES | LASV entry inh | Marburg entry inh | Vaccinia Venus | Sm TGR block | FMDV inh | VACV mCherry inh
CCc1cc(C(=O)NCC(c2ccc(OC)cc2)N2CCOCC2)sc1C (configuration not stated) | 22.8% | 16.2% | -8.4% | -4.7% | -15.1% | i
CCOC(=O)c1ccc(NC(=O)C2CCCN(S(=O)(=O)c3ccc(F)cc3)C2)cc1 (configuration not stated) | ? | ? | . | -15.1% | 22.4µM* | .
CCN(CC)CCNC(=O)c1ccc(NC(C)=O)cc1 | 25.1% | ? | -8.4% | 8.4% | -12.4% | -7.0%
COc1ccc(OC)c(C2C=C(c3ccc(C)c(C)c3)Nc3nnnn32)c1 (configuration not stated) | 5.01µM* | ? | ? | ? | -26.2% | .
Cc1ccc(C)c(C(=O)COC(=O)C(C)N2C(=O)C3C4CCC(C4)C3C2=O)c1 (configuration not stated) | . | . | . | 22.4µM* | -13.7% | .
COc1ccccc1C(=O)NC(=S)Nc1ccc(N2CCN(C(=O)c3ccco3)CC2)cc1 | . | . | . | -33.5% | ? | .
CCOC(=O)c1c(NC(=O)CSc2nc3c(c(=O)n(C)c(=O)n3C)n2C(C)C)sc(C)c1C | 13.7% | 1.0% | 0.3% | 4.5% | . | -9.2%
CCOC(=O)N1CCC(NC(=O)c2ccc3c(c2)N(Cc2ccc(F)cc2)C(=O)c2ccccc2S3(=O)=O)CC1 | 8.4%[46.1 µM] | ? | -9.6% | -7.3% | -3.1% | -11.5%
O=[N+]([O-])c1ccc(Sc2cccc3cccnc23)cc1 | 7.2% | -18.5% | -7.4% | -7.5% | . | -15.4%
c1ccc2sc(SCSc3nc4ccccc4s3)nc2c1 | . | . | . | 3.7% | 54.5% | .
CCOCCCNC(=O)C1CCN(C(=O)c2cc3sccc3n2C)CC1 | . | -0.4%[46.1 µM] | -15.3% | 3.2% | -11.5% | -3.4%
COc1cc(-c2ccc(Cl)cn2)cc2c1OCCN(S(=O)(=O)C[C@]13CC[C@H](CC1=O)C3(C)C)C2 | . | . | -7.7% | . | -3.4% | -18.0%
CCN(CC)CCn1c(NC(=O)c2ccccc2O)nc2ccccc21 | . | . | . | 44.7µM* | 40.7% | .
O=C1CC(SC2=NCCS2)C(=O)N1c1ccc(Cl)cc1 (configuration not stated) | -4.2% | -6.3% | -6.6% | 56.2µM* | 8.2% | -13.7%
Oc1c(C(Nc2ccccn2)c2ccccn2)ccc2cccnc12 (configuration not stated) | ? | ? | 10µM* | 22.4µM* | -20.4% | ?
Cc1nc(SCC(=O)NCc2ccco2)nc(C)c1C | 8.8% | -0.8% | . | 22.4µM* | -4.9% | .
O=C(Cc1ccc2c(c1)OCO2)NN=Cc1ccc([N+](=O)[O-])o1 | ? | 10µM* | ? | . | -19.0% | ?
CC(=O)Oc1c(/C=C(\C#N)C(N)=O)[nH]c2ccccc12 | 16.4µM* | ? | . | -23.3% | -9.0% | .
O=C(CCl)Nc1ccc2c(c1)OCO2 | ? | ? | -19.2% | 15.8µM* | ? | -20.0%
Cc1ccc(C)c(N2CCN(C(=O)C3CCCN(S(=O)(=O)c4ccc5c(c4)oc(=O)n5C)C3)CC2)c1 (configuration not stated) | ? | ? | -25.5% | -1.2% | 15.8µM* | -27.2%
O=C(NNC(=S)NCc1ccco1)c1ccc(Cl)s1 | 13.3% | 0.6% | -10.0% | -34.2% | 13.6% | -17.5%
C/C(=N\OCc1nc2ccccc2c(=O)n1/N=C/c1cc(C)cc([N+](=O)[O-])c1O)c1ccccc1 | . | . | . | -34.8% | -20.4% | .
